Experimental data published in paper PMC4552634, “A New Set of Chemical Starting Points with Plasmodium falciparum Transmission-Blocking Potential for Antimalarial Drug Discovery” (PLoS ONE, 2015).
About 3,200 (25%) of roughly 13,000 compounds showed an effect of 50% or more. This is one part of the list.

These molecules were tested on P. falciparum stage V gametocytes. Details: 48 h, 5 µM; inhibitor.
Set-up: BacTiter-Glo ATP luminescence viability of purified stage V gametocytes in 384-well plates, per cent inhibition versus DMSO
`CC(=O)N/N=C/[C@H](CCc1ccccc1)NC(=O)[C@H](CC(C)C)NC(=O)c1ccc(OCCN2CCOCC2)cc1` [TCMDC-135916] was tested, and the “% Inhibition” value was 2.96%.
`O=[N+]([O-])c1ccc(C(O)P(=O)(c2ccccc2)c2ccccc2)cc1` (stereo not drawn) [TCMDC-125871] was tested, and the “% Inhibition” value was -5.463%.
For `CN(C(=O)/C=C/c1cc(C(F)(F)F)ccc1F)C1CCN(CCCCCNC(=O)/C=C/c2ccc(Cl)c(Cl)c2)CC1` [TCMDC-139991], the “% Inhibition” value was -46.39%.
`CC1CCN(C(=O)CSc2nc(-c3ccc(C(C)C)cc3)no2)CC1` [TCMDC-124746] was tested, and the “% Inhibition” value was 17.92%.
With `O=C(/C=C/c1ccc(Cl)c(Cl)c1)N1CCC(CN2C3CCC2CC(c2c[nH]c4ccccc24)C3)CC1` (stereo not drawn) [TCMDC-139814] the “% Inhibition” value was 116.4%.
`O=C(Nc1cc(C(F)(F)F)cc(C(F)(F)F)c1)c1cccc([N+](=O)[O-])c1` [TCMDC-123503] was tested, and the “% Inhibition” value was -13.95%.
For `CCNCc1ccc(-c2cc3ncnc(Nc4ccc(OCc5cccc(F)c5)c(Cl)c4)c3s2)[nH]1` [TCMDC-135542], the “% Inhibition” value was -36.05%.
In the case of `CN1CCC(N2CCN(Cc3ccc(-c4cccc(-c5nc6ccc(F)cc6[nH]5)c4)cc3)CC2)CC1` [TCMDC-133843], the “% Inhibition” value is reported as 52.56%.
In the case of `CSc1nc2nc(C)c(Cc3cccc(F)c3)c(C)n2n1` [TCMDC-123765], the “% Inhibition” value is reported as 1.864%.
For `CN(C)CCNCc1ncsc1-c1ccc2c(Nc3ccc(F)cc3Cl)ccnc2c1` [TCMDC-138466], the “% Inhibition” value was 30.52%.
With `CCCCCCCNCCNc1cc(C)nc2ccccc12` [TCMDC-137556] the “% Inhibition” value was 91.75%.
With `CN(C)CCNC(=O)c1cc2c(-c3ccc(Cl)cc3)nn(C)c2s1` [TCMDC-123580] the “% Inhibition” value was -36.25%.
In the case of `Cn1nc(-c2ccc(NC(=O)Nc3cc(C(F)(F)F)ccc3F)c(F)c2)c2cnc(NCCCn3ccnc3)nc21` [TCMDC-141612], the “% Inhibition” value is reported as 3.105%.
`O=S(=O)(c1ccc2ccccc2c1)N1CCCN(Cc2ccc(OCCCN3CCCCC3)cc2)CC1` [TCMDC-141721] was tested, and the “% Inhibition” value was 52.58%.
With `CC(=O)Nc1nc(C(=O)Nc2cccc(-c3cccc(-c4nc5ccccc5[nH]4)c3)c2)cs1` [TCMDC-137121] the “% Inhibition” value was -11.21%.
With `CC(C)(C)c1ccc(NC(=O)c2cccc(CN3CCCN(Cc4cccc(O)c4)CC3)c2)cc1` [TCMDC-135983] the “% Inhibition” value was -11.1%.
`C=Cc1ccccc1C1(O)CCN(CCCCNC(=O)c2ccc(-c3ccc(C#N)cc3)cc2)CC1` [TCMDC-135786] was tested, and the “% Inhibition” value was 28.95%.
For `CCN(CCCN1CCCCC1)c1cc(C)nc(Nc2ccc(C)c(Cl)c2)n1` [TCMDC-132438], the “% Inhibition” value was -8.632%.
For `N#Cc1ccc(N[C@@H](CC2CCCCC2)C(=O)NCc2cc(Cl)cc(Cl)c2)c2ccccc12` [TCMDC-136626], the “% Inhibition” value was 13.09%.
With `Cc1nc2ccc3ccc(CNc4ccc(C#N)cc4)cc3c2c(=O)[nH]1` [TCMDC-137846] the “% Inhibition” value was -36.65%.
In the case of `CC(C)Sc1nc2c(c(=O)n1Cc1ccco1)C1(CCCC1)Cc1ccccc1-2` [TCMDC-125844], the “% Inhibition” value is reported as 9.662%.
In the case of `O=C(c1cc2ccccc2o1)N1CCc2cc3nccc(N4CCN5CCC[C@H]5C4)c3cc21` [TCMDC-140037], the “% Inhibition” value is reported as -9.524%.
`CCN1CCc2c1cc(C(=O)N[C@@H](Cc1ccccc1)[C@H](O)CNC(C)(C)c1cccc(C(F)(F)F)c1)cc2N1CCCCS1(=O)=O` [TCMDC-135451] was tested, and the “% Inhibition” value was 62.24%.
In the case of `Cc1ccc(NC(=O)c2ccc(NCCCN(C)Cc3ccccc3)c([N+](=O)[O-])c2)cc1F` [TCMDC-125686], the “% Inhibition” value is reported as 12.99%.
With `CN(C)c1ccc(-c2ccc(C(=O)NC3CCN(Cc4cccc(C(F)(F)F)c4)CC3)s2)cc1` [TCMDC-134365] the “% Inhibition” value was -28.78%.
With `COC(=O)c1ccc(CC(C)NCC(O)c2cccc(OCc3ccccc3)c2)cc1` (stereo not shown) [TCMDC-131486] the “% Inhibition” value was 29.25%.
With `CC1c2cccc(O)c2CCN1CCc1ccc(Cl)c(Cl)c1` (stereo not shown) [TCMDC-138976] the “% Inhibition” value was -24.59%.
For `CCOC(=O)CC[C@@H](NC(=O)c1ccc(NCc2ccc3ccc4nc(C)[nH]c(=O)c4c3c2)cc1F)C(=O)N[C@@H](Cc1c[nH]c2ccccc12)C(=O)OCC` [TCMDC-137320], the “% Inhibition” value was 27.07%.
In the case of `CCCCN(CCCC)CCCCCCNc1c2ccccc2nc2ccccc12` [TCMDC-137519], the “% Inhibition” value is reported as 114.2%.
With `Cc1ccc(Nc2ccnc(Nc3ccc(C)c(F)c3)n2)cc1O` [TCMDC-138498] the “% Inhibition” value was 0.05121%.
In the case of `CCCCCCNC[C@@H](O)[C@H](Cc1ccccc1)NC(=O)c1cc(NCC)cc(N2CCCCS2(=O)=O)c1` [TCMDC-135218], the “% Inhibition” value is reported as 27.85%.
`Cc1cccc2nc(-c3cccc(-c4cccc(C(=O)NCc5nccn5C)c4)c3)[nH]c12` [TCMDC-132355] was tested, and the “% Inhibition” value was -47.29%.
For `COc1cc(NC(=O)c2nn(CCCN3CCC(N4CCCC4)CC3)cc2-c2ccc(Cl)c(Cl)c2)cc(OC)c1OC` [TCMDC-141725], the “% Inhibition” value was 29.9%.
`COC(=O)C(=O)c1c(-c2ccccc2)c(-c2ccc(OC)c(OC)c2)c2c3cc(OC)c(OC)cc3ccn12` [TCMDC-125088] was tested, and the “% Inhibition” value was 26.26%.
For `Cc1ccccc1C1CCN(c2ccc(C(=O)Nc3ccccc3)cn2)CC1` [TCMDC-134584], the “% Inhibition” value was 3.597%.
For `Cc1ccc(CN2CCC(Oc3cccc(NC(=O)c4ccc(C(F)(F)F)cc4)c3)CC2)cc1` [TCMDC-133736], the “% Inhibition” value was -34.39%.
With `CC(C)C(=O)NC(c1ccc(N(C)C)cc1)c1cc(Cl)c2cccnc2c1O` (stereo not shown) [TCMDC-123643] the “% Inhibition” value was 90.13%.
